Where “and” joins values, the source holds several entries; their conditions need not be identical. Equal values may be shown once. Some structures have more than one record in an assay (separate samples or runs), and their calls can disagree. Calls of active or inactive are those of the source. The calls were made as follows: active = hit-call score of the fitted dose curve at least 0.9, where 1 is the maximum; inactive = score below 0.9.
These molecules were tested on Intercellular Adhesion Molecule 1 (ICAM1), ICAM1 (gene 3383) (assay: BSK_BE3C_ICAM1: BioMAP Diversity Plus: BE3C Assay for Intercellular Adhesion Molecule 1 (ICAM1) Biomarker Activity (AID 2284278)). Conditions: primary human bronchial epithelial cells.
Experimental: BSK_BE3C is a cell-based, multiplexed-readout assay that uses bronchial epithelial cell, a human lung primary cell, with measurements taken at 24 hours after chemical dosing in a 96-well plate.BSK_BE3C_ICAM1 is an assay component measured in the BSK_BE3C assay. It measures ICAM-1 antibody related to regulation of gene expression using ELISA technology.Data from the assay component BSK_BE3C_ICAM1 was analyzed at the endpoint, BSK_BE3C_ICAM1, in the positive analysis fitting direction relative to DMSO as the negative control and baseline of activity. Using a type of binding reporter, gain or loss-of-signal activity can be used to understand protein changes. To generalize the intended target to other relatable targets, this assay endpoint is annotated to the 'cell adhesion molecules' intended target family, where the subfamily is 'Immunoglobulin CAM'.
The levels of cell surface (or secreted, indicated by the prefix "s") biomarker endpoints were measured by ELISA. Overt cytotoxicity to cells in confluent adherent cultures (all systems other than the BT system) was assessed by measuring total protein levels using sulforhodamine B (SRB) staining in parallel cultures at the time of biomarker measurements, indicated as SRB endpoints. For proliferation assays for adherent cell types, individual cell types are cultured at sub-confluence and relative cell numbers quantified by SRB staining at time points optimized for each system (48 h: 3C and CASM3C systems; 72 h: BT and HDF3CGF systems; 96 h: SAg system). SRB was performed by staining cells with 0.1% SRB after fixation with 10% TCA and reading wells at 560 nm.Viability and proliferation of PBMC (T cells) was quantified by Alamar Blue reduction for the SAg and BT systems. For PBMC viability (referred to as PBMC Cytotoxicity within the assay endpoint names), cells were plated (75,000/well in a 96-well plate) and then chemical samples added for 1 h before addition of activators, SEB and TSST-1 (20 ng/mL final concentration each). Cells were incubated for 90 h. Then, Alamar Blue (20 uL/well) (Invitrogen, Cat DAL1100) was added for 6 h, and the plates were read with a fluorescence microplate reader at 546/580 nm (excitation/emission). For PBMC proliferation, cells were plated and activated as above but incubated for only 16 h prior to addition of Alamar Blue. Plates were read after 6 h.
With `OCC(F)(F)C(F)(F)C(F)(F)C(F)(F)C(F)(F)C(F)(F)C(F)(F)C(F)(F)CO` the AC50 was 44.7 µM (active) and 40.3 µM (active).
With `O=C(O)CCC(F)(F)C(F)(F)C(F)(F)C(F)(F)C(F)(F)C(F)(F)C(F)(F)F` the outcome was “inactive”.
In the case of `O=S(=O)(OCC(F)(F)F)C(F)(F)C(F)(F)C(F)(F)C(F)(F)F`, the outcome is reported as “inactive”.
`O=C(O)C(F)(F)C(F)(F)C(F)(F)C(F)(F)C(F)(F)C(F)(F)C(F)F` was tested, and the outcome was “inactive”.
For `NC(O)(C(F)(F)F)C(F)(F)F`, the outcome was “inactive”.
For `O=C(O)C(F)(F)C(F)(F)C(F)(F)C(=O)O`, the outcome was “inactive”.
`C[Si](Cl)(Cl)CCC(F)(F)C(F)(F)C(F)(F)C(F)(F)C(F)(F)C(F)(F)F` was tested, and the outcome was “inactive”.
`OC(O)C(F)(F)C(F)(F)F` was tested, and the outcome was “inactive”.
In the case of `OCC(F)(F)C(F)(F)C(F)(F)C(F)(F)C(F)(F)C(F)(F)CO`, the outcome is reported as “inactive”.
For `C=CC(=O)OCC(F)(F)C(F)(F)C(F)(F)COC(=O)C=C`, the AC50 was 38.5 µM (active) and 35.5 µM (active).
`O=C(O)C(F)(F)C(F)(F)C(F)(F)OC(F)(F)F` was tested, and the outcome was “inactive”.
With `OCCCCC(F)(F)C(F)(F)C(F)(F)C(F)(F)F` the outcome was “inactive”.
`CCN(CCO)S(=O)(=O)C(F)(F)C(F)(F)C(F)(F)C(F)(F)C(F)(F)C(F)(F)C(F)(F)C(F)(F)F` was tested, and the outcome was “inactive” and the AC50 was 51.6 µM (active).
With `FC(F)(F)C(F)(F)C(F)(F)CC1CO1` (stereo not given) the outcome was “inactive”.
For `C=CC(=O)OCCC(F)(F)C(F)(F)C(F)(F)C(F)(F)F`, the outcome was “inactive”.
`C=CC(=O)OCC(F)(F)C(F)(F)C(F)(F)C(F)(F)C(F)(F)C(F)(F)C(F)(F)C(F)F` was tested, and the outcome was “inactive”.
In the case of `O=S(=O)(O)CCC(F)(F)C(F)(F)C(F)(F)C(F)(F)C(F)(F)C(F)(F)C(F)(F)C(F)(F)F`, the outcome is reported as “inactive”.
For `CNS(=O)(=O)C(F)(F)C(F)(F)C(F)(F)C(F)(F)C(F)(F)C(F)(F)C(F)(F)C(F)(F)F`, the outcome was “inactive”.
In the case of `O=S(=O)(Cl)C(F)(F)C(F)(F)C(F)(F)C(F)(F)C(F)(F)C(F)(F)C(F)(F)C(F)(F)F`, the AC50 is reported as 54.9 µM (active) and 54.8 µM (active).
For `FC(F)(F)C(F)(F)C(F)(F)C(F)(F)C(F)(F)C(F)(F)CC[Si](Cl)(Cl)Cl`, the outcome was “inactive”.
With `OCC(F)(F)C(F)(F)C(F)(F)CO` the outcome was “inactive”.
For `OCC(O)CC(F)(F)C(F)(F)C(F)(F)C(F)(F)F` (stereo not given), the outcome was “inactive”.
With `OCCCC(F)(F)C(F)(F)C(F)(F)C(F)(F)C(F)(F)C(F)(F)C(F)(F)C(F)(F)F` the AC50 was 47 µM (active) and 47.6 µM (active).
For `O=C(O)C(F)(F)C(F)(F)C(F)(F)OC(F)(C(F)(F)F)C(F)(F)F`, the outcome was “inactive”.
`NC(=O)C(F)(F)C(F)(F)C(F)(F)C(F)(F)C(F)(F)C(F)(F)C(F)(F)F` was tested, and the outcome was “inactive”.
With `O=C(Cl)C(F)(F)C(F)(F)C(F)(F)C(F)(F)C(F)(F)C(F)(F)F` the outcome was “inactive”.
With `NCC(F)(F)C(F)(F)C(F)(F)C(F)(F)C(F)(F)C(F)(F)F` the outcome was “inactive”.
In the case of `O=C(F)C1(F)C(F)(F)C(F)(F)C(F)(F)C(F)(F)C1(F)F`, the outcome is reported as “inactive”.
In the case of `NCC(F)(F)C(F)(F)C(F)(F)C(F)(F)C(F)(F)C(F)(F)C(F)(F)C(F)(F)F`, the outcome is reported as “inactive”.
In the case of `CCOC(=O)CC(=O)C(F)(F)C(F)(F)F`, the outcome is reported as “inactive”.
`NS(=O)(=O)C(F)(F)C(F)(F)C(F)(F)C(F)(F)C(F)(F)C(F)(F)F` was tested, and the outcome was “inactive”.
For `NC(=O)C(F)(F)C(F)(F)C(F)(F)C(F)(F)C(N)=O`, the outcome was “inactive”.
In the case of `O=C(O)CCC(F)(F)C(F)(F)C(F)(F)F`, the outcome is reported as “inactive”.
`NC(=O)C(F)(F)C(F)(F)C(F)(F)F` was tested, and the outcome was “inactive”.
With `NC(=O)C(F)(F)C(F)(F)C(F)(F)C(F)F` the outcome was “inactive”.
`COC(F)(C(F)F)C(F)(F)F` (stereo not given) was tested, and the outcome was “inactive”.
In the case of `FC(F)(F)C(F)(F)C(F)(F)C(F)(F)C(F)(F)C(F)(F)C(F)(F)CCI`, the outcome is reported as “inactive”.
For `O=S(=O)(O)CCC(F)(F)C(F)(F)C(F)(F)C(F)(F)F`, the outcome was “inactive”.
In the case of `O=C(Cl)C(F)(F)C(F)(F)C(F)(F)C(F)(F)C(F)(F)C(F)(F)C(F)(F)F`, the outcome is reported as “inactive”.
